The values that follow come from PubChem BioAssay (EPA / NIEHS).

Records with an inconclusive call do not appear. The source made the active and inactive calls. The calls were made as follows: active = hit-call score of the fitted dose curve at least 0.9, where 1 is the maximum; inconclusive = response in the unintended direction; inactive = score below 0.9.

Broad substrate specificity ATP-binding cassette transporter ABCG2 (Homo sapiens), sequence (Q9UNQ0 whole entry, looked up): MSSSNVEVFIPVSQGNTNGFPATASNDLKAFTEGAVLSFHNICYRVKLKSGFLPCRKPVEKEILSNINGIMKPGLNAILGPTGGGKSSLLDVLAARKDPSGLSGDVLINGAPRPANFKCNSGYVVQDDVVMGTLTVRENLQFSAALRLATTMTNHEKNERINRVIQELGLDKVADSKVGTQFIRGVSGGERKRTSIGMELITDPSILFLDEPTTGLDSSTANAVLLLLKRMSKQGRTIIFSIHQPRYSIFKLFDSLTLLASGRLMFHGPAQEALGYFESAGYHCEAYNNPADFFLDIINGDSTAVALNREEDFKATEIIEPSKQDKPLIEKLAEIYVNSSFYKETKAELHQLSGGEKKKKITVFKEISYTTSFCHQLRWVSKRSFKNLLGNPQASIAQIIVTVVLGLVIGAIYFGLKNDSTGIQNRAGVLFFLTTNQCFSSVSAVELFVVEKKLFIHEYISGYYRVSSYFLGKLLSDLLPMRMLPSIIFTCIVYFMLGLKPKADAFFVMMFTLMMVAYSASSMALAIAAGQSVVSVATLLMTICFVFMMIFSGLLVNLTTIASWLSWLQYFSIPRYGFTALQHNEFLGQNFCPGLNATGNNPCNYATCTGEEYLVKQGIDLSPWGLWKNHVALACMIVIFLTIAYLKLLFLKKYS

Read-out in the experiment: Broad substrate specificity ATP-binding cassette transporter ABCG2 (Homo sapiens) (UniProt Q9UNQ0)
The experiment can be described thus: CLD_ABCG2_24hr: CellzDirect (CLD) Gene Expression Assay for ABC Transporter (ABCG2) at 24 hours (AID 2283685). The method, then:
CLD_24hr is a cell-based, multiplexed-readout assay that uses hepatocyte, a human liver primary cell, with measurements taken at 24 hours after chemical dosing in a 96-well plate.CLD_ABCG2_24hr is one of 16 assay component(s) measured or calculated from the CLD_24hr assay. It is designed to make measurements of mRNA induction, a form of inducible reporter, as detected with chemiluminescence signals by Quantitative Nuclease Protection Assay (qNPA) technology.Data from the assay component CLD_ABCG2_24hr was analyzed at the endpoint, CLD_ABCG2_24hr, in the positive analysis fitting direction relative to DMSO as the negative control and baseline of activity. Using a type of inducible reporter, gain-of-signal activity can be used to understand changes in the reporter gene as they relate to the gene ABCG2. Furthermore, this assay endpoint can be referred to as a primary readout. To generalize the intended target to other relatable targets, this assay endpoint is annotated to the transporter intended target family, where subfamily is ABC transporter.
Human hepatocyte cultures were treated daily for two consecutive days with fresh dosing solutions containing appropriate concentrations of the 320 ToxCast chemicals (chemical identities were blinded to CellzDirect and other ToxCast collaborators), vehicle control (0.2% DMSO), and positive control inducers as summarized in Table 1. Due to the large number of treatment groups and chemicals examined, the ToxCast chemicals were divided into two groups (spanning two independent cultures of hepatocytes from separate donor preparations (Hu778: ToxCast plates 1 and 2; Hu776: ToxCast plates 3 and 4). Each preparation of human hepatocyte cultures was treated with respective vehicle control, medium only control, set of six positive controls/reference chemicals for the five hepatic receptor pathways, and a subset of eight of the ToxCast chemicals (indoxacarb, pyrithiobac-sodium, norflurazon, cyhalofop-butyl, methomyl, thiram, acetochlor, and propiconazole). These replicate data, coupled with internal replicates designed within the blinded ToxCast chemical library, provided additional data to evaluate interindividual differences between hepatocyte preparations and their potential impact on chemical profiles.Cell morphology and integrity were evaluated using phase-contrast microscopy as an indicator of hepatocyte cell health (Tyson & Green, 1987). Cultures for each treatment group (i.e., media, vehicle [0.2% DMSO], positive control inducers [multiple concentrations], and the ToxCast chemicals [multiple concentrations]) were observed and cell morphology was assessed relative to vehicle control cultures at each harvest time point (0, 6, 24, or 48 h). […] Images were evaluated at the conclusion of the study to assess changes in cell integrity and account for the effects of chemical exposure on uncharacteristic changes in concentration-dependent gene expression profiles. The results from these determinations of apparent cytotoxicity were annotated (yes/no) alongside the corresponding qNPA data for reference.At the conclusion of each treatment period, hepatocyte cultures (96-well) were washed with 1 volume of HBSS, lysed by addition of 25 ul ArrayPlate lysis buffer (HTG, Tucson, AZ), and 70 ul/well of Denaturation Oil, denatured by incubation at 95C for 10 min, and frozen at approximately -70C until analysis by nuclease protection assay (qNPA) (Roberts et al., 2007). For qNPA analysis, cell lysates were thawed at 50C for approximately 30 min, qNPA probes were added, and samples were incubated at 95C for 10 min to begin the detection process by denaturing the target RNA, dissociating the duplexes and secondary structure hybridization. At the conclusion of the hybridization period, S1 nuclease reagent was added to each sample to digest all nonprotected nucleotides at 50C for 60-90 min. […]
For the molecule `CCCCCCC(C)OC(=O)COc1nc(F)c(Cl)c(N)c1Cl` (stereo not given), the call was inactive.

As to `CCCOC(=O)NCCCN(C)C`, the molecule was classed as inactive.

`CCOC(=O)NCCOc1ccc(Oc2ccccc2)cc1`: the molecule was called inactive.

On to `CCCCOC(=O)[C@@H](C)Oc1ccc(Oc2ccc(C(F)(F)F)cn2)cc1`, for which the molecule was called inactive.

For `CCCOC(=O)c1ccc(C(=O)OCCC)nc1`, the molecule was classed as inactive.

For `CCCCOC(=O)C(C)Oc1ccc(Oc2ccc(C(F)(F)F)cn2)cc1` (stereo not given), the call was inactive.

In the case of `C=CCOC(Cn1ccnc1)c1ccc(Cl)cc1Cl` (stereo not given), the result was inactive.

Take `C#CCOC(=O)[C@@H](C)Oc1ccc(Oc2ncc(Cl)cc2F)cc1`: the molecule was classed as inactive.

With `S=C(S)NCCNC(=S)S.[Mn+2].[S-]C([S-])=NCCN=C([S-])[S-].[Zn+2]`, the call was inactive.

Turning to `CCOC(=O)COc1cc(-n2ncc(C(F)(F)F)c(C)c2=O)c(F)cc1Cl`, the call was inactive.

Turning to `COC(=O)CSc1cc(N=c2sc(=O)n3n2CCCC3)c(F)cc1Cl`, the outcome was inactive.

For the molecule `CCSC(=O)N(CC(C)C)CC(C)C`, the call was inactive.

As to `S=C([S-])NCCNC(=S)[S-].[Mn+2]`, the outcome was inactive.

Regarding `O=C(O)C1(C(=O)Nc2ccc(Cl)cc2Cl)CC1`, the molecule was called inactive.

Turning to `CCCN(CCC)c1c([N+](=O)[O-])cc(C(F)(F)F)c(N)c1[N+](=O)[O-]`, the molecule was called inactive.

With `COc1c(Cl)ccc(Cl)c1C(=O)O`, the molecule was called inactive.

Turning to `CCC(C)OC(=O)N1CCCCC1CCO` (stereo not given), the result was inactive.

For `O=C(Nc1ccc([N+](=O)[O-])cc1Cl)c1cc(Cl)ccc1O`, the outcome was inactive.

On to `CSC(=O)c1cccc2nnsc12`, for which the call was inactive.

Turning to `Cc1nn(C)c(Oc2ccccc2)c1C=NOCc1ccc(C(=O)OC(C)(C)C)cc1`, the call was inactive.

Regarding `CC(C)(c1ccc(O)cc1)c1ccc(O)cc1`, the molecule was called inactive.

Regarding `N#CSCSc1nc2ccccc2s1`, the call was inactive.

As to `CC(C)(C)[C@@H](O)[C@@H](Cc1ccc(Cl)cc1)n1cncn1`, the result was inactive.

For `CCOC(=O)C(C)Oc1ccc(Oc2nc3ccc(Cl)cc3o2)cc1` (stereo not given), the call was inactive.

`CCCN(CCC)C(=O)SCC`: the call was inactive.

On to `COCCO`, for which the molecule was classed as inactive.

Regarding `OB(O)O`, the molecule was called inactive.

Consider `CCC(O)=C1C(=O)CC(C(=O)O)CC1=O` (stereo not given), for which the molecule was classed as inactive.

As to `CCOC(=O)[C@H](C)Oc1ccc(Oc2nc3ccc(Cl)cc3o2)cc1`, the molecule was called inactive.

Turning to `COC(=O)c1ccc(I)cc1S(=O)(=O)NC(=O)Nc1nc(C)nc(OC)n1`, the molecule was called inactive.
